Shiga inhibitor: Shiga toxin inhibition. Vero cells, Shiga toxin protein synthesis inhibition reporter. inhibition, % at 38.7 µM. 9.2% of 290,000 active; in the data active means inhibition mostly above about 28%, no sharp cut-off; inactive means mostly below about 43%; further: 0% is about no effect
Cycloheximide cs: affects cycloheximide protein synthesis inhibition readout, counter-screen | max response, % | 12% of 300,000 active | AID 2314 | cell reporter, cycloheximide protein synthesis inhibition counterscreen; in the data active means max response mostly above about 13%, no sharp cut-off; inactive means mostly below about 14%; further: read at 38.3 µM for the half of the compounds with a filed dose; 0% is about no effect
Pf growth 48h: inhibits P. falciparum growth in the first generation, 48 h; P. falciparum luciferase growth in erythrocytes, 48 h; Potency, µM (top dose mostly 28.7 µM), without a hit: at the highest dose activity change, negative = inhibition, actives largely listed as inhibitors; 5.9% of 310,000 active; further: potency means the concentration at half of the fitted maximal effect; on the % scale 0 is the no-effect control and ±100 the full control effect
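Compounds are pin-transferred into medium, infected erythrocytes (2% hematocrit, 0.1% parasitemia final) are added, and plates sit one parasite generation at 37 C in 5% CO2. Detection reagent is then added and luminescence measured.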
Pf growth 96h: P. falciparum growth inhibition at 96 hour, primary screen for plastid delayed-death inhibitors | P. falciparum luciferase reporter growth, 96 h | Potency, µM (series often up to 28.7 µM), without a hit: top-dose activity change, negative = inhibition, hits mostly inhibitors | 6.9% of 320,000 active | AID 504834; further: potency means the concentration at half of the fitted maximal effect; on the % scale 0 is the no-effect control and ±100 the full control effect
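Readout is luminescence from an integrated firefly luciferase in P. falciparum. Red cells, 2% hematocrit and 0.05% parasitemia final, were cultured with compound through two parasite generations (96 hours) at 37 C, 5% CO2.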
NS1 function inh: blocks influenza NS1 protein function; 0.4% of 270,000 active; Potency, µM (series often up to 46.1 µM), inactives show at the top dose activity, positive = more growth; AID 2326; calls by dose curve; further: potency means the concentration at half of the fitted maximal effect; actives are rising curves; nearly all actives have a fitted effect of over 50% in size
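Compounds were scored for reversing the slow growth caused by influenza A NS1 in S. cerevisiae, measured by optical density at 600 nm. Assay medium contained 2% galactose at pH 6.0; NS1-free yeast of the same strain were the positive control.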
SARS PLpro yeast: inhibitors of SARS-CoV papain-like protease in yeast | S. cerevisiae expressing SARS-CoV PLpro, growth rescue | Potency, µM (doses to about 32.9 µM), without a hit: at the top dose activity, positive = growth rescue, hits mostly activators | 0.19% of 330,000 active; calls by dose curve; further: potency means the concentration at half of the fitted maximal effect; 0% is about no effect; nearly all actives have a fitted effect of over 55% in size
An asterisk follows results filed as active; ? = inconclusive; nt = no result shown; ! = not active in a repeat; [ ] = another dose, or the depositor's remark. Sampled rows, rich in hits. Any-hit rate of the full collection: about 21%. Unless noted, the call rests on the fitted dose curve; in most records, active means well fitted inhibition curve with a large enough effect; inconclusive means small, poorly fitted or top-dose-only effect, or another doubt; inactive means no such curve, though single readings can be large or run the other way.

SMILES	Shiga inhibitor	Cycloheximide cs	Pf growth 48h	Pf growth 96h	NS1 function inh	SARS PLpro yeast
CC(C)(C)NC(=O)C(c1ccccc1)N(C(=O)CNC(=O)c1cccs1)c1cccnc1 (stereo not drawn)	15	-4	-4%	38%	-7%	-1%
O=C(c1cccs1)N(C(=O)c1cccs1)c1ccc(Br)cn1	57	37*	184%	nt	-127%	-32%
Cc1ccc(CN=c2c([N+](=O)[O-])nn(-c3cccc(C)c3)n2O)cc1	26	25*	70%	77%	-5%	1%
COC(=O)C1=C(c2ccc(F)cc2OCc2ccccc2)C[C@@H]2CC[C@H]1N2C(=O)NCc1ccco1	nt	nt	?	?	nt	1%
O=C(c1cccs1)c1ccc(-c2cccs2)s1	36	30*	-20%	?	-29%	4%
CC(C)(C)n1nnnc1C(c1ccc(Cl)cc1)N1CCCc2ccccc21 (stereo not drawn)	-9	-1	2.3µM*	33%	0%	0%
O=C(NCC(c1ccc(F)cc1)N1CCOCC1)c1ccc(-c2ccccc2)cc1 (stereo not drawn)	nt	nt	nt	nt	nt	6%
CC1Cc2nc(SCC(=O)NCc3ccccc3)n(Cc3ccccc3)c(=O)c2S1 (stereo not drawn)	23	5	?	?	-1%	2%
Cc1ccccc1-c1nc2c(s1)CCc1onc(-c3ccc(Cl)cc3)c1-2	nt	nt	-25%	57%	nt	0%
O=C(CN1CCCCC1)NCCNc1ccc(C(F)(F)F)cc1[N+](=O)[O-]	-8	4	3%	28%	3%	-4%
CCCN(CC(=O)Nc1cc(Cl)ccc1Cl)C(=O)/C=C/c1ccco1	126*	55*	?	?	16%	18%
CN(C)[C@@H]1C(=O)C(C(N)=O)=C(O)[C@@]2(O)C(=O)C3=C(O)c4c(O)cccc4[C@@](C)(O)C3[C@H](O)C12 (stereo partly drawn)	nt	nt	15µM*!	12µM*!	nt	nt
Cc1cc(NC(=O)CCC(=O)N(Cc2ccccc2)C2(C(=O)NC3CCCCC3)CCCC2)no1	-10	7	9.3µM*	?	1%	1%
CCCCN1CCc2c([nH]c3c(C)cccc23)C1=O	69*	42*	nt	?	-16%	-2%
O=C(Cc1ccc(Cl)cc1)Nc1ccc(NC(=O)c2ccccc2)cc1	14	4	5%	5%	7%	5%
CNC(=O)Oc1ccc(-c2cn3cc(Cl)ccc3n2)cc1	55	21*	24%	4%	4%	8%
NCCNc1ccc([N+](=O)[O-])cc1	-6	-2	48%	0%	-3%	-1%
CCCn1c(O)c(N=NC(=O)c2cccnc2)c2cc(Br)ccc21	-9	4	5.9µM*	5.9µM*	-31%	-3%
Cc1nc(-c2coc3cc(O)c(C)cc3c2=O)cs1	39	21*	37%	nt	-55%	-10%
Cc1ccc2ccc[n+](Cc3ccccc3)c2c1	nt	nt	0.41µM*	0.52µM*	nt	5%
COCCn1c(-c2cccc([N+](=O)[O-])c2)nc2c1c(=O)[nH]c(=O)n2Cc1ccccc1	-6	1	?	12µM*	3%	10%
O=C(Nc1ccc(-c2noc(CCc3ccccc3)n2)cc1)c1cccnc1	40*	27*	?	27%	-6%	-1%
COc1ccc(C2=CC(c3c(C)nn(-c4ccccc4)c3Cl)n3nnnc3N2)cc1OC (stereo not drawn)	-11	-5	2.3µM*	?	16%	-1%
Cc1cc(C(=O)CN2CCCC2)c(C)n1-c1ccc(F)cc1	6	3	?	?	2%	1%
CCC(C)NC(=O)c1c(N)n(CCCOC)c2nc3ccccc3nc12 (stereo not drawn)	-46	-2	?	2.3µM*	-59%	-2%
SMILES	Shiga inhibitor	Cycloheximide cs	Pf growth 48h	Pf growth 96h	NS1 function inh	SARS PLpro yeast
CCN(CC)C(=O)CSC(=Nc1ccccc1F)NC#N	73*	22*	85%	51%	-9%	1%
NC1=NC[C@@H](Cc2ccc(O)cc2)N1CCCCC1CCCCC1	-2	-5	1.9µM*	1.2µM*	-1%	-1%
O=C(N/N=C/c1ccccc1[N+](=O)[O-])c1ccc(CN2CCOCC2)cc1	-19	16	25%	9.3µM*	-9%	-1%
c1ccc(SCCc2ccncc2)cc1	15	20*	41%	30%	-3%	-2%
Cc1occc1C(=O)NNC(=S)Nc1ccccc1C(F)(F)F	56*	26*	69%	?	5%	6%
CC(C)COc1ccc2[nH]c3c(c2c1)CCCC3=O	-16	-2	nt	?	-6%	?
COc1ccc2c(CN3CC=C(c4ccccc4)CC3)cc(=O)oc2c1	22	29*	?	?	nt	0%
COc1ccc(CNc2nc(=S)[nH]c3cc(OC)c(OC)cc23)cc1	28	8	-30%	-20%	1%	1%
CCOc1ccc(/C(O)=C2/C(=O)C(=O)N(CC3CCCO3)C2c2ccc(C)o2)cc1 (stereo not drawn)	42	-5	26%	5%	13%	0%
CCN(CC)c1cc(C)c2cc(NC(=O)c3ccccc3OC)ccc2n1	8	0	?	9.3µM*	nt	1%
O=C(CSCCSCC(=O)c1ccco1)c1ccco1	49	13*	24%	?	9%	-2%
Cc1ccc(NC(=O)CC2=NC(=O)C(CC(=O)Nc3ccccc3F)S2)cc1 (stereo not drawn)	90*	22*	16%	20%	1%	-1%
Cc1ccc(C)c(-c2cc(C(=O)Nc3cccnc3)c3ccccc3n2)c1	-8	0	12µM*	2.1µM*	-52%	-6%
CN(C)S(=O)(=O)c1cccc(C(=O)OCC(=O)NCc2ccc3c(c2)OCO3)c1	2	3	13%	15%	nt	-2%
CCOC(=O)C1CCN(C2CCN(Cc3nc(-c4ccccc4)no3)CC2)CC1	-9	0	10%	1.5µM*	-3%	1%
COc1ccc(C(C)NC(=O)C2CCCC2)cc1OC (stereo not drawn)	-7	-2	?	-12%	15%	-5%
C[C@@H](CN1C(=O)C(=O)NC[C@@H]1Cc1ccc(O)cc1)NC(=O)Cc1ccccc1	-2	-3	54%	46%	-7%	-2%
CN1CCN(Cc2c(C(=O)N/N=C/c3cccc(Br)c3)nnn2-c2nonc2N)CC1	-24	-15	?	26%	6%	0%
COC(=O)C1=C(c2ccc(F)cc2OCc2ccccc2)C[C@@H]2CC[C@H]1N2C(=O)NCc1ccccc1OC	nt	nt	6.6µM*	?	nt	0%
O=C(c1ccc(Cl)c(F)c1F)N1CCCC1	12	0	8%	105%	6%	6%
NC(=O)C1CCN(CC(=O)NC(=O)NC2CCCC2)CC1	-8	1	?	33%	nt	-1%
O=C(CCC(=O)N1CCOc2ccc(Cl)cc21)NCCCN1CCOCC1	-4	-1	1%	-2%	-3%	-9%

Compound activity from PubChem.
